The results in this text go back to PubChem BioAssay.

“And” between values parts separate entries of the source, which are not always exact repeats. Equal values may be shown once. Inconclusive results are not listed. The source made the active and inactive calls.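 The calls were made as follows, unless noted: active = normalized viability below 100% at a tested concentration; inactive = the rest.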

The subject of assay [1] is Aerobactin synthetase IucA (Klebsiella pneumoniae). Put plainly: inhibition of K. pneumoniae IucA enzyme – biochemical, Tocris library, absorbance (AID 1345561; call rule not given here;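 also: 100% = enzyme without compound and 0% = no enzyme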). Conditions: purified IucA enzyme assay, absorbance (OD) read-out; stronger effect = lower value;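 tested at 8 µM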.
Assay [2] is described as follows: viability loss in pontine glioma line – cell-based, SU-DIPG-XVII, MIPE5.0, CellTiter-Glo, qHTS, dose response (AID 1347060; cut-off not given, nearly all actives have AC50 up to about 26 µM;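 also: cells exposed to compound for 48 hours before viability readout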). The settings on record: CellTiter-Glo ATP luminescence. (In general: ATP-based viability assays read luminescence as a measure of living cells.)
Assay [3] is described as follows: viability loss in pontine glioma line – cell-based, SU-DIPG-XIII, MIPE5.0, CellTiter-Glo, qHTS, dose response (AID 1347064; cut-off not given, nearly all actives have AC50 up to about 23 µM;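 as to AC50: cells exposed to compound for 48 hours before the viability read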). The settings on record: CellTiter-Glo ATP luminescence.
A short description of assay [4]: JHH-DIPG-1 glioma cell viability, MIPE5.0 library, CellTiter-Glo luminescence, qHTS (AID 1347067; cut-off not given, nearly all actives have AC50 up to about 26 µM;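 also: cells exposed to compound for 48 hours before readout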). Conditions: JHH-DIPG-1 glioma viability, CellTiter-Glo ATP luminescence.
A short description of assay [5]: growth inhibition of DIPG cells – cell-based, MIPE5.0 library, qHTS (AID 1347068; cut-off not given, nearly all actives have IC50 up to about 30 µM). The settings on record: SU-DIPG-XXV viability. For orientation: Quantitative high-throughput screening tests each substance at several concentrations.
Assay [6] can be described thus: viability loss with induced miR-34 in A549 – imaging, A549 dox-inducible miR-34, nuclei and caspase counts, primary screen (AID 1347080;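 active = compounds whose cell count with miR-34 switched on is under 0.7 times the count with it off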). Conditions: A549 miR-34 inducible, Hoechst nuclei count, 48 h.
A short description of assay [7]: galactose survival enhancers in mitochondrial complex I cybrids – cell-based, galactose medium, ATP luminescence, primary screen (AID 1645843;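 active = z-score of at least 1.8 in each of two replicates, scored against plate mean and spread of sample wells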;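 also: positive z means more ATP and so rescue of galactose-driven cybrid death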). Conditions: complex I mutant cybrid cells, 72 h, stronger effect = higher value.
Assay [8] is described as follows: viability loss in pontine glioma line – cell-based, JHH-DIPG-1, MIPE4.0, CellTiter-Glo, qHTS, dose response (AID 1347062; cut-off not given, nearly all actives have AC50 up to about 27 µM). Conditions: JHH-DIPG-1 viability, CellTiter-Glo ATP luminescence.
Assay [9] can be described thus: growth inhibition of DIPG cells – cell-based, MIPE4.0 library, CellTiter-Glo luminescence, qHTS (AID 1347066; cut-off not given, nearly all actives have AC50 up to about 30 µM;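 also: cells exposed to compound for 48 hours before readout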). Conditions: SU-DIPG-VI viability, CellTiter-Glo ATP luminescence.
The nature of assay [10]: P. berghei load reduction in hepatocytes – cell-based, HepG2, luciferase luminescence, HepG2 viability, primary screen (AID 624349; in the data active = parasite load remaining mostly below about 12%, no sharp cut-off; inactive = mostly above about 10%;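 also: 100% = mean of DMSO negative control wells on the same plate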). Conditions: P. berghei liver stage in HepG2, luciferase luminescence, concentration not given here; parasite load remaining: stronger effect = lower value; viability: measured here: HepG2 viability without parasites.
A short description of assay [11]: viability loss in pontine glioma line – cell-based, SU-DIPG-XIII, MIPE4.0, CellTiter-Glo, qHTS, dose response (AID 1347061; cut-off not given, nearly all actives have AC50 up to about 37 µM;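 also: cells exposed to compound for 48 hours before readout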). Conditions: CellTiter-Glo ATP luminescence.
Assay [12] can be described thus: viability loss in pontine glioma line – cell-based, SU-DIPG-XXV, MIPE5.0, CellTiter-Glo, qHTS, dose response (AID 1347065; cut-off not given, nearly all actives have AC50 up to about 26 µM;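 also: cells exposed to compound for 48 hours before ATP readout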). Conditions: CellTiter-Glo ATP luminescence.
Assay [13] in a line: compounds altering HSF1 focus formation in cells – imaging, Selleck Cancer Library (AID 1347162; in the data active = plate-normalised HSF1 focus index below about 0.46). Conditions: human cells, HSF1 nuclear foci imaging, at 10 µM; SSMD: measured here: HSF1 foci SSMD mean; cell count: measured here: cell number; plate-normalised HSF1 focus index: stronger effect = lower value.
Assay [14] is described as follows: drug combination growth inhibition, ovarian cancer – cell-based, oncology-focused library, rucaparib conditional, profiling panel (AID 1508598). The settings on record: patient-derived ovarian cancer cells, CellTiter-Glo viability, 144 h, stronger effect = lower value.
The mark [15] stands for this setting: stronger effect = lower value, cell number ratio, induced over uninduced.
Setting [16] is: measured here: relative caspase fold change +Dox/-Dox.
Setting [17] is: measured here: total cells with miR-34 induction, stronger effect = lower value.
Setting [18] is: measured here: total cells without miR-34 induction.

For `CNC(=O)[C@H]1O[C@@H](n2cnc3c(NCc4cccc(I)c4)nc(Cl)nc32)[C@H](O)[C@@H]1O`, the remaining activity (usually the signal under treatment as a percentage of the control signal) in assay [1] is 96.8% (inactive). The AC50 (usually the midpoint of the concentration-response curve, whichever way the signal moves) is 18.6 µM (active) in assay [2], 16.6 µM (active) in assay [3] and 23.5 µM (active) in assay [4]. In addition, the outcome in assay [5] was inactive. Moreover, the fold change in assay [6] (setting [15]) is 0.954 (inactive); in assay [6] (setting [16]) it was 0.816. The cell count in assay [6] (setting [17]) was 5880; in assay [6] (setting [18]) it was 6160. The z-score in [7] was -0.4 (inactive).

As for `CC(C)(Sc1ccc(CCN(CCCCC2CCCCC2)C(=O)NC2CCCCC2)cc1)C(=O)O`, in assay [1], the remaining activity was 122% (inactive). Moreover, the result in assay [8], in assay [9] and in assay [5] was inactive. The fold change is 0.945 (inactive) and 0.954 (inactive) and 0.926 (inactive) in [6] (setting [15]); 1.38 and 0.651 and 0.687 in assay [6] (setting [16]). The cell count in assay [6] (setting [17]) was 8520 and 5920 and 7310; in assay [6] (setting [18]) it was 9020 and 6210 and 7900. Besides, in assay [7], the z-score is 0.62 (inactive) and 1.14 (inactive).

`N#CC(=C(/N)Sc1ccccc1N)/C(C#N)=C(\N)Sc1ccccc1N`: in assay [1], the remaining activity is 92.9% (inactive). Further, the z-score in assay [7] was -0.875 (inactive).

As to `N#C/C(=C(/N)Sc1ccc(N)cc1)c1ccccc1C(F)(F)F`, in assay [10], the parasite load remaining is 62.2% (inactive). Besides, the viability (usually a read-out of living cells in per cent, often relative to untreated cells) in [10] turned out to be 76.3%. Further, the remaining activity in assay [1] is 113% (inactive). Further, the AC50 in assay [11] was 18.7 µM (active). Further, the call in assay [12], in [9] and in [5] was inactive. In addition, the fold change is 0.944 (inactive) in [6] (setting [15]) and 0.995 in assay [6] (setting [16]). For the same compound, the figures for the cell count in [6] (setting [17]) and in [6] (setting [18]) were 5510 and 5840, respectively. For the same compound, in assay [7], the z-score was -0.775 (inactive).

For `COc1ccc(-c2oc3cc(OC)ccc3c2C(=O)c2ccc(C#N)cc2)cc1`, the remaining activity in assay [1] is 104% (inactive). In addition, the call in [11] and in assay [8] was inactive. In addition, the fold change was 0.933 (inactive) in assay [6] (setting [15]) and 1.26 in assay [6] (setting [16]). In addition, the cell count amounted to 7250 in assay [6] (setting [17]), 7780 in assay [6] (setting [18]) and 6920 in assay [13]. Also, the SSMD in assay [13] is 3.38. In assay [13], the plate-normalised HSF1 focus index was 1.2 (inactive). Moreover, the z-score in assay [7] is 0.755 (inactive).

For the compound `C[C@@H](N)C1CCC(C(=O)Nc2ccncc2)CC1` (some centres undefined), the parasite load remaining in assay [10] was 75.2% (inactive). The viability in [10] is 142%; in [14] (at 0.000305 µM, OCI-C5x cells, with rucaparib 10 µM, 100% = cells with rucaparib alone), 112% (inactive); in assay [14] (at 0.000305 µM, OCI-C5x cells, without rucaparib), 113% (inactive); in assay [14] (at 0.000305 µM, OCI-P5x cells, with rucaparib 20 µM, 100% = cells with rucaparib alone), 93.5% (active); in assay [14] (at 0.000305 µM, OCI-P5x cells, without rucaparib) it was 93.7% (active); in assay [14] (at 0.00122 µM, OCI-C5x cells, with rucaparib 10 µM, 100% = cells with rucaparib alone), 112% (inactive). Besides, the viability in [14] (at 0.00122 µM, OCI-C5x cells, without rucaparib) was 109% (inactive); in [14] (at 0.00122 µM, OCI-P5x cells, with rucaparib 20 µM, 100% = cells with rucaparib alone), 96.3% (active); in [14] (at 0.00122 µM, OCI-P5x cells, without rucaparib), 92.8% (active); in [14] (at 0.00488 µM, OCI-C5x cells, with rucaparib 10 µM, 100% = cells with rucaparib alone) it was 115% (inactive); in [14] (at 0.00488 µM, OCI-C5x cells, without rucaparib) it was 112% (inactive); in assay [14] (at 0.00488 µM, OCI-P5x cells, with rucaparib 20 µM, 100% = cells with rucaparib alone) it was 99.1% (active). Besides, the viability in assay [14] (at 0.00488 µM, OCI-P5x cells, without rucaparib) was 96.4% (active); in [14] (at 0.0195 µM, OCI-C5x cells, with rucaparib 10 µM, 100% = cells with rucaparib alone), 106% (inactive). Also, in assay [1], the remaining activity was 114% (inactive). In addition, the call in [11], in [8], in [3], in [12], in [9] and in [4] was inactive. Further, the call in assay [5] was inactive. Also, the fold change is 0.864 (inactive) and 0.892 (inactive) in assay [6] (setting [15]); 0.978 and 1.24 in [6] (setting [16]). For the same compound, the cell count in assay [6] (setting [17]) was 4720 and 9420; in assay [6] (setting [18]) it was 5470 and 10600; in assay [13] it was 7180. In [13], this compound showed an SSMD of 3.4. Further, in [13], the plate-normalised HSF1 focus index is 1.19 (inactive).
